GPR151 ag – activators of human GPR151; AID 1508602; Q8TDV0; actives 1% (n = 650,000); PathHunter beta-arrestin GPR151 cells, luminescence; activation, % at 11.2 µM; in the data active = activation above about 4.9%
Target sequence (Q8TDV0 whole entry, looked up): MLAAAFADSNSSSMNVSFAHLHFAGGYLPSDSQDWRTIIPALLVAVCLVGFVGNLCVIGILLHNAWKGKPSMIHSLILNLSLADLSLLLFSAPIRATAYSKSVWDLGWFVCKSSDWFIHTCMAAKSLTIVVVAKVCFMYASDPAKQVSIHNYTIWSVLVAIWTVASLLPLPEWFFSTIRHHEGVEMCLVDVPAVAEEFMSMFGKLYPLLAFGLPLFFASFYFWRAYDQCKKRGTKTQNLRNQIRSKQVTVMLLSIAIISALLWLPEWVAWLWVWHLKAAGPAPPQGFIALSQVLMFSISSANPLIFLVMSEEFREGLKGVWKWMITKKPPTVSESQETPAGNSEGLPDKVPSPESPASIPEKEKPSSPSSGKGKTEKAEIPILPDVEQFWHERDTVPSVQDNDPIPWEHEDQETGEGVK
TEAD-YAP inh – TEAD-YAP interaction inhibition | HEK-TIYL cells, TEAD-Gal4/YAP UAS-luciferase luminescence | inhibition, % at 9.12 µM | actives 1.4% (n = 640,000) | AID 1259422; in the data active = inhibition above about 32%
FBW7 activator – human FBW7 E3 ligase activation, primary screen | normalized activity (activation), % at 26.1 µM | actives 0.13% (n = 650,000) | AlphaScreen FBW7–phospho-cyclin E peptide binding, activator screen | Q969H0; in the data active = normalized activity above about 1.9%;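 note: purified mutant Fbw7 with reduced substrate affinity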
MITF inh – blocks human microphthalmia-associated transcription factor | O75030 | AlphaScreen MITF homodimerization, bead proximity signal | inhibition, % at 2.6 µM | actives 0.91% (n = 650,000) | AID 1259374; in the data active = inhibition above about 50%
MITF confirm – confirmation of human MITF inhibitors; AlphaScreen MITF homodimerization, biotin/His-MITF beads; inhibition, % at 2.6 µM; AID 1259372; actives 16% (n = 4,700); shares compounds with MITF inh;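 active = inhibition above a cutoff derived from the DMSO control wells, cut at about 28% in these data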;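 note: inhibitors lower the bead chemiluminescence by keeping MITF from dimerizing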
AS interf ctr – AlphaScreen optical interference, counter-screen | inhibition, % at 2.6 µM | shares compounds with MITF inh | LysRS AlphaScreen counterscreen, signal interference, triplicate | actives 7.6% (n = 4,700);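 active = inhibition above a cutoff derived from the DMSO control wells, cut at about 30% in these data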
Large screens that a line does not name were inactive (follow-up assays come after a bar, where shown). In the library only some 3.5% were active in any assay of this set; here they are far more common.

O=C(CNCc1ccc2c(c1)OCO2)Nc1ccccc1F	MITF inh 64 | MITF confirm inactive | AS interf ctr inactive
O=C(NN1C(=O)c2ccc(Oc3ccc([N+](=O)[O-])cc3)cc2C1=O)c1ccco1	MITF inh 58 | MITF confirm inactive | AS interf ctr inactive
COc1ccc(CN2CCN(Cc3cccc(F)c3)CC2)cc1OC	MITF inh 64 | MITF confirm inactive | AS interf ctr inactive
CC(=O)Nc1nnc(SCc2cc(=O)c(OC(=O)c3cccc(C)c3)co2)s1	none
Cc1ccc(OCCN2CCN(CC(O)Cn3c4ccccc4c4ccccc43)CC2)cc1 (centres undefined)	MITF inh 74 | MITF confirm inactive | AS interf ctr inactive
COc1ccc(S(=O)(=O)Nc2cccc(N(C)S(C)(=O)=O)c2)c(Cl)c1Cl	none
COc1ccc(NC(=O)c2sc3nc4c(cc3c2N)C(=O)CCC4)c(OC)c1	none
O=C1NC2(CCN(C(=O)CN3CCCCCC3)CC2)Oc2ccccc21	none
COc1ccc(C(=O)NCC2(c3ccccc3)CCOCC2)cc1OC	none
COc1ccc(-c2noc(CSCC(=O)Nc3ccc(C(C)C)cc3)n2)cc1OC	none
COc1ccc(CN2CCN(Cc3ccc(Cl)cc3)CC2)c(OC)c1	MITF inh 61 | MITF confirm inactive | AS interf ctr inactive
O=[N+]([O-])c1cccc(P(=O)(c2cccc([N+](=O)[O-])c2)N2CCOCC2)c1	MITF inh 51 | MITF confirm inactive | AS interf ctr inactive
Cc1ncc(CO)c(/C=N/NC(N)=S)c1O	MITF inh 105 | MITF confirm inactive | AS interf ctr inactive
O=[N+]([O-])c1ccc(CSCCc2ccccn2)cc1	MITF inh 70 | MITF confirm inactive | AS interf ctr inactive
CCN1CCN(CCOc2ccc(Br)cc2C)CC1	MITF inh 57.5 | MITF confirm inactive | AS interf ctr inactive
CCC(C1=C(O)CC(C)(C)CC1=O)C1C(=O)CC(C)(C)CC1=O (centres undefined)	MITF inh 52.6 | MITF confirm inactive | AS interf ctr inactive
O=C(CCC(=O)Nc1ccc(F)cc1)N/N=C/c1ccc(Br)cc1	none
COc1ccccc1N1CCN(C2CCN(C(=O)c3cccc4ccccc34)CC2)CC1	MITF inh 75.0 | MITF confirm inactive | AS interf ctr inactive
COc1ccc(S(=O)(=O)N(Cc2cc3ccc(C)cc3[nH]c2=O)CC2CCCO2)cc1 (centres undefined)	MITF inh 69 | MITF confirm inactive | AS interf ctr inactive
CCOC(=O)c1cnn(-c2ccc(F)cc2)c1CN1CCC(C(N)=O)CC1	none
CCOc1ccc(CN(C)CCN(C)C)cc1	MITF inh 85 | MITF confirm inactive | AS interf ctr inactive
CN1CCN(CC(O)COc2ccc(Br)cc2)CC1 (centres undefined)	none
COc1cccc(OC)c1C(=O)N1CCN(Cc2ccco2)CC1	MITF inh 61 | MITF confirm inactive | AS interf ctr inactive
CC(C)C(NC(=O)c1ccoc1)c1nnc2n1CCN(Cc1cc3ccccc3[nH]1)CC2 (centres undefined)	MITF inh 69 | MITF confirm inactive | AS interf ctr inactive
COC(=O)c1ccc(CN2CCN(Cc3nc4ccccc4[nH]3)CC2)o1	MITF inh 73 | MITF confirm inactive | AS interf ctr inactive
Cc1nc(SCC(=O)Nc2cc(C)on2)c2c(-c3cccs3)csc2n1	none
CCN(CCN(C)C)Cc1ccc(F)c(F)c1	MITF inh 59.6 | MITF confirm inactive | AS interf ctr inactive
COC(=O)C(NCC(=O)NCc1ccc(Cl)cc1)C(C)C (centres undefined)	MITF inh 66 | MITF confirm inactive | AS interf ctr inactive
CCCCS(=O)(=O)N1CCN(CC(=O)c2cccs2)CC1	MITF inh 61 | MITF confirm inactive | AS interf ctr inactive
O=C(Nc1ccc(S(=O)(=O)NCCc2ccccc2)cc1)c1ccccc1F	none
NC(=O)CSc1nc2ccccc2n1CC(=O)N1CCOCC1	MITF inh 62 | MITF confirm inactive | AS interf ctr inactive
CCCCC1=CC2=C(OC(C)=O)C(=O)C(C)(OC(=O)CC)C(=O)C2=CO1 (centres undefined)	none (no result: TEAD-YAP inh)
O=C(CN1CCN(Cc2nc(-c3ccc(F)cc3)cs2)CC1)NCc1ccco1	MITF inh 70 | MITF confirm inactive | AS interf ctr inactive
COc1ccc(-n2cccc2/C=C2\NC(=O)N(CC(=O)Nc3ccccc3)C2=O)cc1	none
CCN1CCN(CCOc2cccc(Oc3ccccc3)c2)CC1	MITF inh 74 | MITF confirm inactive | AS interf ctr inactive
CCC[C@@H]1NC(=O)[C@@H]2C[C@H](NC(=O)N[C@@H](C)c3ccccc3)CN2C1=O	none
CC(C)C(=O)Nc1ccc(S(=O)(=O)NCCCN2CCOC(c3ccccc3)C2)cc1 (centres undefined)	none
O=C(Cn1nc(C(=O)O)c2ccccc2c1=O)NCc1ccccc1	none
FC(F)(F)c1ccccc1CN1CCN(C2C3CC4CC(C3)CC2C4)CC1 (centres undefined)	MITF inh 76 | MITF confirm inactive | AS interf ctr inactive
COc1cccc(C(=O)N2CCN(Cc3cccc(Cl)c3)CC2)c1	MITF inh 52 | MITF confirm 50 | AS interf ctr inactive
CCOC(=O)c1c(NC(=O)c2cc(-c3cc(C)ccc3C)nc3ccccc23)sc2c1CCCC2	none
Clc1cc2c(c3ncccc13)OCN(Cc1cccnc1)C2	TEAD-YAP inh 83.5, MITF inh 93.6 | MITF confirm 96.3 | AS interf ctr 100.4
COc1ccc(CN2CCN(CCOCCOc3ccccc3)CC2)c(OC)c1OC	MITF inh 75 | MITF confirm inactive | AS interf ctr inactive
OCn1nc(-c2ccccc2Cl)oc1=S	none
O=C(CCNC(=O)c1ccccc1Cl)NCCCN1CCOCC1	none
CC(C)N1CCC(=NNC(=O)c2cc(O)c(O)c(O)c2)CC1	MITF inh 84.9
c1ccn2cc(CN3CCCCC3)nc2c1	MITF inh 82 | MITF confirm inactive | AS interf ctr inactive
Cn1c(NN)nc2sc3c(c2c1=O)CCC(C(C)(C)C)C3 (centres undefined)	none
Cc1ccc(C(C)(C)C)c(OCCn2ccnc2)c1	none
CCCn1c(=O)c(C(=O)NCCN(CC)CC)c(O)c2ccccc21	none
Cc1ccc(C(=O)Nc2ccc(N(C)C)c3ccccc23)cc1	none
CCc1ccc(CN2CCN(C(=O)c3ccco3)CC2)cc1	MITF inh 51 | MITF confirm inactive | AS interf ctr inactive
COc1ccc(CN(C)CCc2ccccn2)cc1	MITF inh 83 | MITF confirm inactive | AS interf ctr inactive
CCCS(=O)(=O)c1c(S(=O)(=O)CCC)c2ccc(C(C)=O)cn2c1C(=O)c1ccc(C)cc1	none
OCCC1CN(Cc2ccn[nH]2)CCN1Cc1ccccc1F (centres undefined)	none
CCN(CC)C(=S)SCc1c(C)c(C)c(Br)c(C)c1C	MITF inh 52.0 | MITF confirm inactive | AS interf ctr inactive

Compound activity as filed in PubChem BioAssay.
